# The whole screen tested about 52,000 compounds, of which about 4,300 (8.3%) were called active. No stated cut-off is given here; in the data, active means survival mostly below about 52% (no sharp cut-off); inactive means mostly above about 56%. Many of the other results were omitted from the sample, so actives are more common in it than they were.
# Test system: DeltatarO mutant
# Experiment: S. aureus survival, RN4220 and DeltatarO strains – OD600, teichoic acid synthesis inhibitors, primary screen (AID 463173)
# Settings: S. aureus RN4220 wild type/DeltatarO growth, OD600, 18 h, active compounds read low, screened at 18.75 µg/mL (by protocol)
row,Structure (SMILES),survival
1,COc1ccccc1CNC(=O)C(C)n1c(=O)cc(C(F)(F)F)c2c(C)nn(C)c21 (stereo unspecified),94% (inactive)
2,CC(C)OCCCNc1ncnc2sc3c(c12)CCCC3,42% (active)
3,CC1=C(c2ccc(C)c(C)c2)S(=O)(=O)N=C1N1CCC(C(=O)NC(C)c2ccccc2)CC1 (stereo unspecified),84% (inactive)
4,Cc1cc(C)c(Cn2c3ccccc3c3cnn(CC(=O)NCCc4ccccc4)c(=O)c32)c(C)c1,133% (inactive)
5,CCc1cccc(C)c1NC(=O)C1CCN(S(=O)(=O)c2c(C)noc2/C=C/c2c(C)cc(C)cc2C)CC1,81% (inactive)
6,CCc1cccc(-n2c(C)nc3c(cnn3-c3ccc(Cl)cc3)c2=O)c1,-1% (active)
7,CCCc1cc(N2CCN(c3ccc(OC)cc3)CC2)n2cnnc2n1,71% (inactive)
8,COc1ccc(CC(=O)Nc2nc3c(s2)CCCC3)cc1,95% (inactive)
9,CN(Cc1ccccc1)C(=O)c1cc2c(s1)-c1ccc(Cl)cc1SC2,86% (inactive)
10,CS(=O)(=O)Nc1ccccc1C(=O)O,81% (inactive)
11,COc1ccc(C2Sc3ccccc3NC3=C2C(=O)c2ccccc23)c(OC)c1OC (stereo unspecified),77% (inactive)
12,CCOC(=O)c1scc(-c2ccc(C)cc2)c1S(=O)(=O)Nc1cc(OC)ccc1OC,92% (inactive)
13,CCOC(=O)c1ccc2nc(C)cc(Nc3ccc(OC(C)C)cc3)c2c1,133% (inactive)
14,CCOc1ccc(C2CC(c3c(O)n(C4CCCCC4)c(=O)[nH]c3=O)=Nc3ccccc3S2)cc1 (stereo unspecified),47% (inactive)
15,O=C1c2[nH]nc(-c3ccccc3O)c2C(c2ccc(F)cc2)N1CCO (stereo unspecified),78% (inactive)
16,O=C(Nc1ccc(Br)cc1)c1cccc(C(=O)Nc2ccc(Br)cc2)c1,72% (inactive)
17,O=C1c2ccccc2-c2nc3ccccc3c(=O)n21,106% (inactive)
18,COc1ccc(OC)c(CCNC(=O)C(C)n2c(C)c3cnn(-c4ccccc4)c(=O)c3c2C)c1 (stereo unspecified),82% (inactive)
19,COc1cc(OC)c(NC(=O)CC(c2cccs2)N2Cc3ccccc3C2=O)cc1Cl (stereo unspecified),92% (inactive)

row,Structure (SMILES),survival
1,O=C(c1cc2nc(-c3ccccc3)cc(C(F)(F)F)n2n1)N1CCCC1,78% (inactive)
2,CCOc1ccc(Nc2c(S(=O)(=O)c3ccc(C)cc3)cnc3cc(OC)c(OC)cc23)cc1,70% (inactive)
3,CCn1c(CN2CCCCC2)nc2cc(NC(=O)c3cc(OC)c(OC)c(OC)c3)ccc21,87% (inactive)
4,CCOCCCNC(=O)CN1C(=O)COc2ccc(S(=O)(=O)N3CCCC3)cc21,87% (inactive)
5,Cc1ccc(CSc2cn(CCNC(=O)c3cccs3)c3ccccc23)cc1,58% (inactive)
6,COc1ccc(CNC(=O)c2c(O)nc3cc(C)ccn3c2=O)cc1,78% (inactive)
7,O=C(CC1C(=O)N(c2ccc(F)cc2)C(=O)N1Cc1ccc2c(c1)OCO2)Nc1ccc(Cl)cc1 (stereo unspecified),43% (active)
8,COc1ccc(CCNC(=O)CCCn2c(=O)c3cccn3c3ccccc32)cc1OC,61% (inactive)
9,COc1cccc(CNC(=O)C2CCCN(S(=O)(=O)N(C)c3ccc(F)cc3)C2)c1OC (stereo unspecified),87% (inactive)
10,CCCNC(=O)c1ccc2c(c1)nc(C)n2-c1cccc(C)c1,83% (inactive)
11,COc1ccc(CN(Cc2ccco2)c2cnc(S(C)(=O)=O)nc2C(=O)Nc2ccc(C)cc2C)cc1,48% (inactive)
12,O=C1CC(c2ccccc2)Sc2ccccc2N1Cc1ccc(F)cc1 (stereo unspecified),-2% (active)
13,COc1ccc(OC(=O)c2cn(-c3cccc(OC)c3)c(=O)c3ccccc23)cc1,80% (inactive)
14,CC(C)C(NS(=O)(=O)c1ccccc1)C(C)C,97% (inactive)
15,O=C(Nc1c(C(=O)N2CCN(c3ccc(F)cc3)CC2)oc2ccccc12)c1ccco1,74% (inactive)
16,CCOC(=O)C1CCC(CN(Cc2c(Cl)cccc2Cl)S(=O)(=O)c2ccc(Cl)cc2)CC1 (stereo unspecified),81% (inactive)
17,COc1ccccc1CNC(=O)CCCn1c(=O)c2ccccc2n(CC(=O)Nc2c(C)cc(C)cc2C)c1=O,166% (inactive)
18,CCN(C(=O)CSc1nc(-c2ccccc2)no1)c1cccc(C)c1,-3% (active)
19,CC(Oc1ccc(F)cc1)C(=O)NCC1(N(C)C)CCCCC1 (stereo unspecified),83% (inactive)

row,Structure (SMILES),survival
1,Cc1noc2ncnc(N3CCN(c4cccc(C(F)(F)F)c4)CC3)c12,71% (inactive)
2,Cc1ccc2[nH]c(CSc3nnc(NC(=O)COc4ccccc4)s3)cc(=O)c2c1,82% (inactive)
3,CC1=C(C(N)=O)C(c2cccc(Br)c2)n2nc(SCc3ccccc3)nc2N1 (stereo unspecified),76% (inactive)
4,CC(=O)N1CCc2c(sc(NC(=O)CSc3ccc(C)cc3)c2-c2nc3ccccc3s2)C1,92% (inactive)
5,CCOc1ccc(CCNC(=O)Cn2c(=O)c3cccn3c3ccc(F)cc32)cc1OCC,74% (inactive)
6,Cc1ccc(C)c(OCC(=O)Nc2ccc(S(=O)(=O)Nc3onc(C)c3C)cc2)c1C,165% (inactive)
7,Cc1ccc(N2CC(NC(=O)CCc3ccccc3)CC2=O)cc1C (stereo unspecified),101% (inactive)
8,O=C(CSc1nc(-c2cccc(F)c2)[nH]c1-c1ccccc1)Nc1ccc2c(c1)OCO2,32% (active)
9,Cc1ccc(COC(=O)c2ccc(-c3nnn(Cc4ccc(C)cc4)n3)cc2)cc1,69% (inactive)
10,CCn1c(C(=O)NCc2cccc(Br)c2)cc2oc3ccccc3c21,50% (inactive)
11,CCN1C(=O)c2ccccc2S(=O)(=O)c2ccc(C(=O)NCc3ccc(C)cc3)cc21,61% (inactive)
12,O=C(CCc1nc(-c2ccccc2F)no1)Nc1cccc(C(F)(F)F)c1,81% (inactive)
13,COc1c(C)cccc1C(=O)Nc1ccc(Cl)c(-c2nc3cc(C)ccc3o2)c1,6% (active)
14,CCOc1ccc(CCNC(=O)c2cnc3c(-c4ccccc4)c(C)nn3c2C)cc1OCC,20% (active)
15,Cc1ccc(S(=O)(=O)C(CNC(=O)c2ccc(F)c(F)c2)c2ccco2)cc1 (stereo unspecified),-5% (active)
16,N#C/C(=C\c1ccc(Cl)cc1)C(=O)NCC1CCCO1 (stereo unspecified),44% (active)
17,Cc1cccc(CC(=O)Nc2c(C(=O)Nc3cccc(F)c3)oc3ccccc23)c1,57% (inactive)
18,O=C(CSc1c2c(nc3ccccc13)CCC2)Nc1ccc(F)cc1F,69% (inactive)

# Source: PubChem BioAssay AID463173 (ICCB-Longwood Screening Facility, Harvard Medical School, 2010)
